FLuc inh: blocks purified firefly luciferase enzyme activity; P08659; purified P. pyralis luciferase, luminescence, biochemical; Potency, µM (top dose mostly 115 µM), hits mostly inhibitors; 76,000 tested, 2.5% active; also: nearly all actives have a fitted effect of over 65% in size
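Luminescence read by CCD imaging after purified firefly luciferase (10nM final) was added to substrate buffer holding 10uM D-luciferin and 10uM ATP, pH 7.5, pre-dosed with compound.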
HEK293 tox: kills HEK 293 cells. HEK 293 viability, ATP luminescence (CellTiter-Glo), 48-72 h. Potency, µM (highest dose often 115 µM), without a hit: top-dose activity change, negative = cytotoxicity, actives largely listed as inhibitors. 94,000 tested, 6.6% active; also: nearly all actives have a fitted effect of over 60% in size
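250 HEK 293 cells/well; compound by pintool; incubated 48 or 72 hr at 37 degree Celsius; CellTiter-Glo added, 10 min RT, luminescence imaged.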
NIH3T3 tox: cytotoxic compounds in NIH 3T3 cells. NIH 3T3 viability, CellTiter-Glo ATP luminescence, 48-72 h. Potency, µM (highest dose often 96.7 µM), for inactives: at the highest dose activity change, negative = cytotoxicity, usual class: inhibitors. 94,000 tested, 4.3% active. AID 1345082; also: nearly all actives have a fitted effect of over 55% in size
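NIH 3T3 cells at 400 cells/well received 23 nL of compound by pintool and were incubated 48 or 72 h at 37 °C. Viability was read as ATP-coupled CellTiter-Glo luminescence.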
hNpr1 antagonist: antagonists of human natriuretic peptide receptor Npr1. P16066. HEK293 hNpr1 GloSensor cGMP, ANP-stimulated luminescence. Potency, µM (titrated, usually from 46.3 µM), without a hit: top-dose activity change, negative = inhibition, hits mostly inhibitors. 76,000 tested, 1.6% active. AID 1347048; calls by dose curve; also: nearly all actives have a fitted effect of over 60% in size
Target sequence (P16066 whole entry, looked up): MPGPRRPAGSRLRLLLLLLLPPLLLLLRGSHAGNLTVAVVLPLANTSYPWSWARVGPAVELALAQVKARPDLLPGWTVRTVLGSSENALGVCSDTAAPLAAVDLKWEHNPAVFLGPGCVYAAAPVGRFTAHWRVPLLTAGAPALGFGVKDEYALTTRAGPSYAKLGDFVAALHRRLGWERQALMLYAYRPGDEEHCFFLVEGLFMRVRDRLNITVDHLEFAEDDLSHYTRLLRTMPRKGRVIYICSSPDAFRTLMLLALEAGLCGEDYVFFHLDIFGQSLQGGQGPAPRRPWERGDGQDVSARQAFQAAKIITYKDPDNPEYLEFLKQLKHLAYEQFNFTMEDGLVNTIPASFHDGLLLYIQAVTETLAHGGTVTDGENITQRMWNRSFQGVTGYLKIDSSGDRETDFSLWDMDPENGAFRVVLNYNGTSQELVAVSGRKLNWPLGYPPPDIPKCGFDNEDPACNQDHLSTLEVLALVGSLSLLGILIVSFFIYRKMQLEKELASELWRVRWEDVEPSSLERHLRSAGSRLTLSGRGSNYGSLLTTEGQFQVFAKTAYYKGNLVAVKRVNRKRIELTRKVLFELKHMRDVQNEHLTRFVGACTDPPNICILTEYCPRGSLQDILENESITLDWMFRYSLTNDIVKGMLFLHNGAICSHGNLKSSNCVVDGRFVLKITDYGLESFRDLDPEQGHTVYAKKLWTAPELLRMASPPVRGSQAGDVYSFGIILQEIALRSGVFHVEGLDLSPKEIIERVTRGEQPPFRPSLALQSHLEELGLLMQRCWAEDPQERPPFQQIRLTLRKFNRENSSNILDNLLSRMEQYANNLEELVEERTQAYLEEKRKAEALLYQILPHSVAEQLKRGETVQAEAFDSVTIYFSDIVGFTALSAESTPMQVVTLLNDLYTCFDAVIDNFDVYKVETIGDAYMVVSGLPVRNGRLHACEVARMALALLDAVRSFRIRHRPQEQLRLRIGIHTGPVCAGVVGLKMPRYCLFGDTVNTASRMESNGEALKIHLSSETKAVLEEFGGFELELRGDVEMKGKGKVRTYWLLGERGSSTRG
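HEK293 cells stably expressing human Npr1 and cGMP GloSensor pGS-40F, loaded 2 h with 2% GloSensor reagent, given compound 30 min at room temperature. Luminescence read before and 20 min after 0.1 nM hNppA.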
* hit, by the source's call; i = inactive; ? = inconclusive; · = no result given; [ ] = remark or other dose. Sampled rows, rich in hits. Any-hit rate of the full collection: about 11%. Unless noted, calls follow the shape of the dose curve; as a rule, active = well fitted curve in the direction sought with a large enough effect; inconclusive = small, poorly fitted or top-dose-only effect, or another doubt; inactive = no such curve, though single readings can be large; an effect the other way counts as inactive or inconclusive. % is scaled to controls: 0 for no effect and ±100 for the full control effect; potency is read from the fitted curve at half-maximal effect.

SMILES	FLuc inh	HEK293 tox	NIH3T3 tox	hNpr1 antagonist
O=C1CCC2(C(=O)NCc3cc(F)ccc3F)CCCC=C2N1Cc1ccccc1 (stereo not drawn)	·	?	-23.5%	·
COc1ccc(CNC(=O)C2CCCN(c3nccc(Nc4ccccc4F)n3)C2)cc1 (stereo not drawn)	·	28.2µM*	10µM*	·
Cc1c(-c2ccc(F)cc2)[nH]c2ccc(CNCc3cnn(C)c3)cc12	?	39.8µM*	39.8µM*	-22.1%
CCOC(=O)[C@H]1C[C@]2(CCCCN(CCOC(C)=O)C2=O)N(C(=O)OCC)[C@H]1c1ccco1	·	?	-22.4%	·
COCCn1cc2c3c(cccc31)CN(C(=O)c1cc(F)ccc1Cl)CC2	i	?	-23.4%	-14.4%
O=C(NC1CCCC1)C1CCCN1c1nccc(Nc2ccccc2F)n1 (stereo not drawn)	·	?	-35.1%	·
O=C(c1cnc2c(c1)N(C(=O)CCc1ccccc1)CCC2)N1CCC(c2ccccc2)CC1	i	79.4µM*	?	5.2%
CCCCCC(=O)Nc1nc2c(s1)C[C@@H]1[C@](C)(CO)[C@H](O)CC[C@@]1(C)[C@@H]2CC(=O)N1CCCCC1	i	?	?	-3.7%
CC(C)N1CCC2(CC1)CN(C(=O)c1ccncc1)Cc1ccccc1O2	·	-0.8%	-24.6%	·
O=C(C1CCCN([S+](=O)([O-])c2cccs2)C1)N1CCCC(c2nc3ccncc3[nH]2)C1 (stereo not drawn)	·	?	-27.6%	·
COCCNc1nc2c([S+](=O)([O-])c3cccnc3)nnn2c2ccccc12	·	-3.0%	-16.4%	·
CSc1ccc(-c2cccc(CN3CCC(NC(=O)c4ccccc4)CC3)c2)cc1	·	-9.5%	-2.1%	·
COc1cc(NC(=O)N[C@H](C)c2onc(-c3ccccc3)c2C(=O)O)cc(OC)c1	i	-10.5%[172 µM]	?	4.5%[70.6 µM]
CCn1nc(-c2ccc3c(c2)OCCO3)nc1N(C)C	39.8µM*	-9.4%	-9.6%	0.0%
Cc1nn(-c2ccccc2)c2c1C(C(C)C)N(C1CN(C(=O)c3ccccc3)C1)C2=O (stereo not drawn)	·	44.7µM*	?	·
Cn1ccc2c(C(=O)NCCC(N)=O)nc(-c3cccc(C(F)(F)F)c3)cc21	i	89.1µM*	?	3.4%[70.6 µM]
COc1ncccc1-c1cn(C)c(=O)n2cc(CN3CC[S+](=O)([O-])CC3)nc12	i	-13.7%[172 µM]	?	0.5%[70.6 µM]
Cc1noc(-c2ccc(OC(F)(F)F)cc2)c1C(=O)NCCC(c1ccccc1)c1ccccc1	i	35.5µM*	?	-11.6%
Cc1cc(Br)ccc1NC(=O)C[C@H]1NC(=O)c2ccccc2NC1=O	i	?	20µM*	-7.8%
O=C(NCc1ccc2c(c1)OCO2)c1nc(-c2ccc(Cl)cc2)c2cnccn12	25.1µM*	-26.5%	-25.2%	6.8%
O=C(CCC[C@H]1NC[C@@H]2C[C@H]1CN(Cc1ccccc1)C2)Nc1ccc2c(c1)OCCO2	44.7µM*	-13.0%	-6.2%	0.6%
CCC(=O)Nc1ccc(-c2c(-c3ccc(C)cc3)nn(-c3ccc(F)cc3)c2OC(C)=O)cc1	i	44.7µM*	28.2µM*	-18.3%
O=C(NCc1ccc2c(c1)OCO2)c1nc(-c2cccc(C(F)(F)F)c2)c2cnccn12	i	-3.7%	i	0.0%
Cc1ccc(C2NC(=O)N(CC(=O)Nc3ccc4c(c3)OCCO4)C3=C2C(=O)OC3)cc1 (stereo not drawn)	i	?	-17.6%	-9.3%
CCN1c2cc(C(=O)Nc3cccc(C)c3)ccc2C(=O)N2CCCCCC21 (stereo not drawn)	i	?	?	-2.3%
SMILES	FLuc inh	HEK293 tox	NIH3T3 tox	hNpr1 antagonist
CCN1c2cc(C(=O)Nc3ccc(C)c(Cl)c3)ccc2C(=O)N2CCCC21 (stereo not drawn)	i	?	?	0.0%
CN(C)c1ccc(CN2CCC3(COc4ccccc4C(=O)N3)C2)cc1 (stereo not drawn)	i	?	?	-2.9%
NC1CCc2nn(CC(=O)NCc3ccc4c(c3)OCO4)c(=O)n2CC1 (stereo not drawn)	i	i	i	2.0%
CN1CCC(N2CC[C@H](c3nc4ccccc4[nH]3)C2)CC1	70.8µM*	-14.3%[230 µM]	-22.3%[230 µM]	4.1%[70.6 µM]
CC(=O)N(C1CCOCC1)C1CCN(S(=O)(=O)c2ccc(Br)cc2)CC1	·	-14.7%	-28.8%	·
Cc1ccc([S+](=O)([O-])NC2CCN(Cc3ccc(-c4ccsc4)cc3)C2)cc1 (stereo not drawn)	·	44.7µM*	?	·
Cc1ccc(S(=O)(=O)N[C@H]2CC(C)(C)[C@@H]3C[C@@](C)(O)CC[C@]23CCC(=O)NCCc2c[nH]c3ccccc23)cc1	i	?	79.4µM*	3.8%
Cc1nn(-c2ccccc2)c2c1C(C1CC1)N(C1CN(C(=O)C3CCCC3)C1)C2=O (stereo not drawn)	·	44.7µM*	35.5µM*	·
COc1ccc(NC(=O)N2Cc3[nH]cnc3C[C@H]2c2nc(-c3ccc4ccccc4c3)no2)cc1	i	?	?	-4.8%
CN1CC2(CCN(Cc3ccccc3C#N)CC2)CC1C(=O)N1CCOCC1 (stereo not drawn)	i	-2.0%	-17.4%	1.8%
COc1ccc(CN2CCOc3nc(-c4cccc(C#N)c4)ncc3C2=O)cc1	i	100µM*	?	-25.6%[70.6 µM]
Cc1nn(-c2ccccc2)c2c1C(C1CC1)N(C1CCN(C(=O)c3ccccc3)C1)C2=O (stereo not drawn)	·	?	14.1µM*	·
Cc1nn(-c2ccccc2)c2c1C(C(C)C)N(C1CN([S+](=O)([O-])c3c(C)noc3C)C1)C2=O (stereo not drawn)	·	-11.9%	-20.2%	·
COc1cc(-c2ccnc3nc(-c4cccs4)nn23)cc(OC)c1OC	i	?	-26.6%	1.0%
COc1ccc(-c2[nH]nc3ncc(-c4ccc(CO)cc4)nc23)cc1F	i	35.5µM*	28.2µM*	-0.1%[70.6 µM]
NC1CCCCN(Cc2ccc(Cl)c(F)c2)C1 (stereo not drawn)	i	?	?	0.8%
CC1CCCCN1CCCNC(=O)c1cc2c(s1)CN(C1CCCC1)C2 (stereo not drawn)	?	79.4µM*	?	-3.7%
O=C(Cc1ccc(F)cc1)N1CCCC(C(=O)N2CCC(N3CCOC3=O)CC2)C1 (stereo not drawn)	·	0.9%	-1.7%	·
COc1ccccc1N1CCCc2ncc(C(=O)N(C)Cc3ccccc3)cc21	i	100µM*	?	3.5%[70.6 µM]
Cc1ccsc1C(=O)NC1CCN(c2cc(-c3ccc(Cl)cc3)[nH]n2)C1 (stereo not drawn)	i	50.1µM*	?	-22.8%
C[S+](=O)([O-])NC1CCCN(c2ccnc3ccnn23)C1 (stereo not drawn)	·	3.1%[172 µM]	4.9%[138 µM]	·
S=C(Nc1ccccc1)N[C@H]1CO[C@H]2[C@@H]1OC[C@H]2OCc1ccccc1	i	?	-18.9%[138 µM]	-19.1%[70.6 µM]
CC(C)c1ccc(CN2CCC3OCCN(c4ccccc4)C(=O)C3C2)cc1 (stereo not drawn)	i	?	?	-17.5%[70.6 µM]
CCN1C(=O)CCC2(C(=O)NCCN(C)C3CCCCC3)CCCC=C12 (stereo not drawn)	i	44.7µM*	?	-3.0%
COc1ccc(Nc2ccnc(N3CCC(NC(=O)c4ccccc4Cl)CC3)n2)cc1	·	39.8µM*	?	·

From PubChem BioAssay
